Measurements published in PubChem BioAssay AID1159580 (chemical genetic matrix, 2015).
Hit rate of the full screen: of about 5,500 compounds, about 2,000 (36%) were called active. Roughly 18% stayed inconclusive and do not appear here. Rule as the data show it: active = normalized growth mostly below about 0.91 (no sharp cut-off); inconclusive = no clear call, values can overlap the other calls; inactive = mostly above about 0.92. This is one part of the list.

Assay: chemical genetic growth profiling, strain panel (AID 1159580);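 also: tested at 20 µM; growth read once vehicle control cultures reached saturation at 30 °C; 1 = growth at the plate median or of vehicle wells; lower values mean less growth of the strain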
Conditions: S. cerevisiae deletion strains, growth OD
[1] = locus YDR150W, strain NUM1, hits give low values
[2] = locus YMR307W, strain GAS1, hits give low values
[3] = locus YPL055C, strain LGE1, hits give low values

Measured: normalized growth

C[C@]12C=CC(=O)C=C1CC[C@H]1[C@@H]3C[C@@H](O)[C@](O)(C(=O)CO)[C@@]3(C)C[C@H](O)[C@@]12F
inactive: locus YAL040C, strain CLN3, hits give low values 1.02 | locus YCL061C, strain MRC1 (second series), hits give low values 1.01 | [1] 1 | locus YDR363W, strain ESC2, hits give low values 1.05 | locus YER002W, strain NOP16, hits give low values 1.01 | locus YGR078C, strain PAC10, hits give low values 1 | [2] 1.02 | locus YNL128W, strain TEP1, hits give low values 1.01 | locus YNL153C, strain GIM3, hits give low values 1 | locus YNL175C, strain NOP13, hits give low values 1 | locus YNL197C, strain WHI3, hits give low values 0.987 | locus YNL224C, strain SQS1, hits give low values 1.01 | locus YOR083W, strain WHI5 (second series), hits give low values 1.01 | [3] 1.03

CSCCC(NC=O)C(=O)NC(CC(C)C)C(=O)NC(Cc1ccccc1)C(=O)O (centres undefined)
inactive: locus YAL013W, strain DEP1, hits give low values 1.01 | locus YAL021C, strain ccr4, hits give low values 1.01 | locus YAL026C, strain drs2, hits give low values 1 | locus YAL030W, strain snc1, hits give low values 1 | locus YBL061C, strain skt5, hits give low values 1 | locus YBR009C, strain hhf1, hits give low values 1 | locus YBR021W, strain FUR4, hits give low values 0.998 | locus YBR023C, strain chs3, hits give low values 1 | locus YBR171W, strain sec66, hits give low values 0.998 | locus YBR229C, strain ROT2, hits give low values 1 | locus YBR231C, strain swc5, hits give low values 0.997 | locus YBR279W, strain paf1, hits give low values 1.01 | locus YCL011C, strain gbp2, hits give low values 1 | locus YCL016C, strain dcc1, hits give low values 1 | locus YCL029C, strain bik1, hits give low values 0.983 | locus YCL061C, strain MRC1, hits give low values 1.01 | locus YCL069W, strain vba3, hits give low values 1.01 | locus YCR088W, strain abp1, hits give low values 0.999 | locus YDL005C, strain med2, hits give low values 0.988 | locus YDL035C, strain GPR1, hits give low values 0.999 | locus YDL040C, strain nat1, hits give low values 1 | locus YDL074C, strain BRE1, hits give low values 1.03 | locus YDL101C, strain DUN1, hits give low values 1.02 | locus YDL134C, strain PPH21, hits give low values 0.996 | locus YDL185W, strain tfp1, hits give low values 0.994 | locus YDL192W, strain arf1, hits give low values 0.994 | locus YDR001C, strain nth1, hits give low values 1 | locus YDR069C, strain doa4, hits give low values 1 | locus YDR101C, strain arx1, hits give low values 1 | locus YDR137W, strain rgp1, hits give low values 1.01 | [1] 1.01 | locus YDR159W, strain sac3, hits give low values 1 | locus YDR162C, strain NBP2, hits give low values 1 | locus YDR195W, strain ref2 0.97 | locus YDR297W, strain sur2, hits give low values 0.99 | locus YDR318W, strain mcm21, hits give low values 1.01 | locus YDR334W, strain swr1, hits give low values 1.01 | locus YDR335W, strain msn5, hits give low values 1 | locus YDR388W, hits give low values 1 | locus YDR392W, strain spt3, hits give low values 1.01 | locus YDR502C, strain sam2, hits give low values 1 | locus YEL003W, strain gim4, hits give low values 1 | locus YEL037C, strain rad23, hits give low values 1.01 | locus YEL061C, strain CIN8 (second series), hits give low values 1.02 | locus YEL061C, strain CIN8, hits give low values 1.01 | locus YER015W, strain faa2, hits give low values 1 | locus YER016W, strain bim1, hits give low values 1 | locus YER110C, hits give low values 1.01 | locus YER111C, strain swi4, hits give low values 1 | locus YER155C, strain BEM2 (second series), hits give low values 0.995 | locus YER155C, strain BEM2, hits give low values 1.01 | locus YER167W, strain BCK2, hits give low values 0.995 | locus YFR010W, strain ubp6, hits give low values 1 | locus YGL078C, strain dbp3, hits give low values 0.99 | locus YGL086W, strain mad1, hits give low values 1 | locus YGL167C, strain pmr1, hits give low values 1 | locus YGL173C, strain kem1, hits give low values 1.01 | locus YGL227W, strain vid30, hits give low values 0.992 | locus YGL240W, strain doc1, hits give low values 1 | locus YGL248W, strain PDE1, hits give low values 1.01 | locus YGL253W, strain hxk2, hits give low values 0.995 | locus YGR135W, strain pre9, hits give low values 1 | locus YGR252W, strain gcn5, hits give low values 1.01 | locus YHR013C, strain ard1, hits give low values 1 | locus YHR027C, strain rpn1, hits give low values 0.986 | locus YHR030C, strain SLT2, hits give low values 0.998 | locus YHR079C, strain IRE1 (second series), hits give low values 1 | locus YHR094C, strain hxt1, hits give low values 1 | locus YHR129C, strain ARP1, hits give low values 1.01 | locus YHR142W, strain chs7, hits give low values 1.01 | locus YHR200W, strain rpn10, hits give low values 0.98 | locus YIL066C, strain RNR3, hits give low values 0.996 | locus YIL073C, strain SPO22, hits give low values 1.01 | locus YIL125W, strain kgd1, hits give low values 0.998 | locus YIR030C, strain dcg1, hits give low values 0.99 | locus YJL092W, strain hpr5, hits give low values 0.993 | locus YJL095W, strain BCK1 (second series), hits give low values 1 | locus YJL095W, strain BCK1, hits give low values 1.03 | locus YJL115W, strain asf1, hits give low values 1.01 | locus YJL129C, strain trk1, hits give low values 1 | locus YJL134W, strain LCB3, hits give low values 1 | locus YJL154C, strain vps35, hits give low values 1 | locus YJL164C, strain tpk1, hits give low values 1.01 | locus YJL166W, strain qcr8, hits give low values 1.03 | locus YJL168C, strain set2, hits give low values 1.01 | locus YJL187C, strain SWE1 (second series), hits give low values 1.04 | locus YJL187C, strain SWE1, hits give low values 0.999 | locus YJR043C, strain POL32, hits give low values 0.992 | locus YJR075W, strain HOC1, hits give low values 1.02 | locus YKL009W, strain mrt4, hits give low values 1.01 | locus YKL068W, hits give low values 0.996 | locus YKL085W, strain MDH1 (second series), hits give low values 0.995 | locus YKL085W, strain MDH1, hits give low values 0.995 | locus YKL160W, strain elf1, hits give low values 1.01 | locus YKL190W, strain CNB1, hits give low values 1.01 | locus YKR001C, strain vps1, hits give low values 0.992 | locus YKR026C, strain gcn3, hits give low values 0.994 | locus YKR091W, strain srl3, hits give low values 1.01 | locus YLL001W, strain dnm1, hits give low values 1 | locus YLL026W, hits give low values 0.996 | locus YLL041C, strain sdh2, hits give low values 1.01 | locus YLR027C, strain aat2, hits give low values 0.988 | locus YLR039C, strain RIC1, hits give low values 1 | locus YLR058C, strain SHM2, hits give low values 1.02 | locus YLR102C, strain apc9, hits give low values 1 | locus YLR221C, strain rsa3, hits give low values 0.998 | locus YLR258W, strain gsy2, hits give low values 1.02 | locus YLR262C, strain YPT6 (second series), hits give low values 1.02 | locus YLR262C, strain YPT6, hits give low values 1.05 | locus YLR268W, strain sec22, hits give low values 1 | locus YLR320W, strain mms22, hits give low values 0.998 | locus YLR330W, strain CHS5, hits give low values 1.01 | locus YLR342W, strain FKS1 (second series), hits give low values 1.01 | locus YLR342W, strain FKS1, hits give low values 1 | locus YLR357W, strain rsc2, hits give low values 0.971 | locus YLR370C, strain arc18, hits give low values 1 | locus YLR371W, strain rom2, hits give low values 1.01 | locus YLR384C, strain iki3, hits give low values 1 | locus YLR418C, strain cdc73, hits give low values 0.998 | locus YML016C, strain PPZ1, hits give low values 1 | locus YML032C, strain rad52, hits give low values 0.998 | locus YML120C, strain ndi1, hits give low values 1.01 | locus YML124C, strain tub3, hits give low values 1 | locus YMR058W, strain fet3, hits give low values 1 | locus YMR078C, strain ctf18, hits give low values 1 | locus YMR125W, strain sto1, hits give low values 0.993 | locus YMR129W, hits give low values 1 | locus YMR205C, strain PFK2, hits give low values 1 | locus YMR223W, strain ubp8, hits give low values 1 | locus YMR231W, strain pep5, hits give low values 0.977 | [2] 1.05 | locus YNL067W, strain RPL9B, hits give low values 1.03 | locus YNL071W, strain lat1, hits give low values 1 | locus YNL209W, strain ssb2, hits give low values 1.01 | locus YNL233W, strain BNI4, hits give low values 1.02 | locus YNL248C, strain rpa49, hits give low values 1 | locus YNL250W, strain rad50, hits give low values 1.01 | locus YNL271C, strain bni1, hits give low values 0.996 | locus YNL298W, strain CLA4, hits give low values 1 | locus YNL307C, strain MCK1, hits give low values 1 | locus YNL322C, strain KRE1 (second series), hits give low values 0.996 | locus YNR049C, strain mso1, hits give low values 0.998 | locus YNR052C, strain pop2, hits give low values 1 | locus YOL006C, strain TOP1, hits give low values 1.06 | locus YOL012C, strain htz1 0.872 | locus YOL147C, strain pex11, hits give low values 1 | locus YOR001W, strain rrp6, hits give low values 1.01 | locus YOR061W, strain CKA2, hits give low values 0.997 | locus YOR069W, strain VPS5, hits give low values 1 | locus YOR070C, strain gyp1, hits give low values 1.02 | locus YOR080W, strain dia2, hits give low values 0.99 | locus YOR083W, strain WHI5, hits give low values 1 | locus YOR106W, strain vam3, hits give low values 1.01 | locus YOR136W, strain idh2, hits give low values 1.01 | locus YOR144C, strain elg1, hits give low values 0.987 | locus YOR184W, strain ser1, hits give low values 0.986 | locus YOR265W, strain rbl2, hits give low values 1.01 | locus YOR270C, strain vph1, hits give low values 1.03 | locus YOR290C, strain snf2, hits give low values 1.01 | locus YOR316C, strain cot1, hits give low values 1 | locus YPL051W, strain arl3, hits give low values 0.996 | [3] 1.01 | locus YPL078C, strain atp4, hits give low values 1 | locus YPL106C, strain sse1, hits give low values 0.99 | locus YPL240C, strain hsp82, hits give low values 0.999 | locus YPR119W, strain clb2, hits give low values 1 | locus YPR141C, strain kar3, hits give low values 0.985 | locus YPR163C, strain tif3, hits give low values 1 | locus YPR167C, strain met16, hits give low values 0.994 | strain wtn01, hits give low values 0.986
